From PubChem BioAssay
CYP2C19 act: cytochrome P450 2C19 (human) activation; P33261; recombinant CYP2C19, luciferin-H EGE luminescence; hits give high values; 0 = fully inhibited enzyme, 1 = untreated enzyme; activation factor at 5 µM; 96,000 tested, under 10 active; AID 1025;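 active means activation factor of at least 2 at 5 µM in the primary screen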
CYP2C19 inhib: inhibitors of human CYP2C19; inhibition, % at 5 µM; 96,000 compounds, 21% hits; CYP2C19 Supersomes, luciferin-H EGE luminescence, 30 min; AID 778;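 active means CYP2C19 inhibition above a set limit at 5 µM in the primary screen, cut at about 50% in these data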
CYP2C9 inhib: human CYP2C9 inhibition; CYP2C9 Supersomes, luciferin-H conversion, luminescence; inhibition, % at 5 µM; 96,000 compounds, 20% hits; AID 777;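 active means blocking of liver enzyme CYP2C9 beyond about 50% at 5 µM, limit read from the data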
Target sequence (P11712 whole entry, looked up): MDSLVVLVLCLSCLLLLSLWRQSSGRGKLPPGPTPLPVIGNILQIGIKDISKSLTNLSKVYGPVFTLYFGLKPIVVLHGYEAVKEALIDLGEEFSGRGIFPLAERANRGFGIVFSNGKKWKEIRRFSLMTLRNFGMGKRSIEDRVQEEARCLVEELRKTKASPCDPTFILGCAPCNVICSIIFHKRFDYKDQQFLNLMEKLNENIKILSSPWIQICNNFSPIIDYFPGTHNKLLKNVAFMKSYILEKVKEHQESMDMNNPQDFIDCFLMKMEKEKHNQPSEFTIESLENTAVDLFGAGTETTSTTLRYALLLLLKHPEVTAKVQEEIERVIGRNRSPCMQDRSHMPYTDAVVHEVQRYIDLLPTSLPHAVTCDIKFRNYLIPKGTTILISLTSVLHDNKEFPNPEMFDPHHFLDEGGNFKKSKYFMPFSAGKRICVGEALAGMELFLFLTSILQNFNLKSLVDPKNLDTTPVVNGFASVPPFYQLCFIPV
CYP2C9 activ: CYP2C9 (human) activation | P11712 | recombinant CYP2C9, luciferin-H conversion, luminescence; hits give high values; factor 1 = untreated enzyme, 0 = blocked | activation factor at 5 µM | 96,000 compounds, 1.4% hits | AID 1024;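 active means activation factor of 2 or more for CYP2C9 at a 5 µM dose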
A number is an active result; n = inactive. Compounds with a hit are over-represented: about 31% of the library has one in this group of screens.

SMILES	CYP2C19 act	CYP2C19 inhib	CYP2C9 inhib	CYP2C9 activ
Cc1ccc(C2CC(C(F)F)n3ncc(C(=O)Nc4cnn(Cc5ccccc5C)c4)c3N2)cc1 (stereo not given)	n	n	62	n
O=C1c2ccccc2C(Nc2cccc(C(F)(F)F)c2)N1Cc1ccco1 (stereo not given)	n	68	60	n
CCC(C)(C)n1nnnc1C(c1cccs1)N1CCc2ccccc21 (stereo not given)	n	n	53	n
Cn1c(SCC(=O)c2ccccc2)nnc1C1CC1	n	50	n	n
COC(=O)c1cc2ccccc2c(-c2c(OC)c(C(=O)OC)cc3ccccc23)c1OC	n	54.0	81.1	n
O=C(COc1ccccc1)Nc1ccccc1N1CCCCC1	n	66	78	n
CCC(C)NS(=O)(=O)c1ccc(OC)c(Cl)c1Cl (stereo not given)	n	69.6	n	n
Cc1cc(C(=O)O)c(=O)[nH]c1C	n	n	n	n
COC(=O)c1ccc(OCC(O)CN(CC(C)C)CC(C)C)cc1 (stereo not given)	n	73.6	70.9	n
CN(C)CCOC(C1CCCCC1)C1CCCCC1	n	n	n	n
CCC(C)NC(=O)C(NS(=O)(=O)c1ccc2c(c1)c(=O)n(C)c(=O)n2C)c1ccccc1 (stereo not given)	n	n	n	n
CCC(=O)N1c2ccccc2NC2=C(C(=O)CCC2)C1c1ccc(N(C)C)cc1 (stereo not given)	n	n	n	n
COc1ccccc1CNC(=O)C1CC(c2ccccc2[N+](=O)[O-])=NO1 (stereo not given)	n	n	n	2.8
N#CCSc1nc(-c2ccccc2)cs1	n	56	n	n
O=C(NCCO)C1(c2ccc(Cl)cc2)CCCC1	n	n	n	n
CCCCc1c(O)nc(SCC(=O)N2CCOCC2)[nH]c1=O	n	n	n	n
CCOc1ccc(CC(=O)NCc2cn3c(C)csc3n2)cc1	n	n	n	n
CCCCCn1c(CN2CCN(c3cc(Cl)ccc3C)CC2)nc2c1c(=O)[nH]c(=O)n2C	n	n	n	n
Cn1cccc1Cc1nnc(SCC(=O)NCc2ccccc2Cl)n1-c1ccc(F)cc1	n	51.7	62.2	n
COc1ccc(-n2c(Cn3c(=O)sc4ccccc43)nnc2SCC(=O)N2CCCC2)cc1	n	n	n	n
CC(CCCC(C)(C)O)NCCO (stereo not given)	n	n	n	n
O=C(NCC1CCCO1)C1CCN(S(=O)(=O)c2cccc3cccnc23)CC1 (stereo not given)	n	n	n	n
Cc1ccc(C(=O)Nc2cccnc2)cc1NC(=O)c1ccco1	n	n	54	n
CCC(=O)c1ccc(OCC(O)CN(CCc2ccccc2)Cc2ccccc2)cc1 (stereo not given)	n	52.9	70.4	n
Cc1sc2ncnc(Oc3ccc(-n4ccnc4)cc3)c2c1C	n	100	99	n
SMILES	CYP2C19 act	CYP2C19 inhib	CYP2C9 inhib	CYP2C9 activ
O=C(Nc1cc(C(F)(F)F)ccc1N1CCOCC1)c1cncc(Br)c1	n	n	n	n
CCSc1ncc(Cl)c(C(=O)Nc2ccc(S(=O)(=O)Nc3onc(C)c3C)cc2)n1	n	n	57.5	n
CC[n+]1c(/C=C2/C=C(C)CC(C)(C)C2)sc2ccc(OC)cc21	n	n	n	n
Cc1c(Cl)ccc2c1NC(=O)[C@]21N[C@@H](CCC(N)=O)[C@H]2C(=O)N(c3ccc(F)cc3)C(=O)[C@H]21	n	n	n	n
COCCCn1c(=S)[nH]c2ccc(N3CCOCC3)cc2c1=O	n	n	n	n
C=CCOc1c(Cl)cc(/C=N/O)cc1OC	n	98	n	n
O=C1C=C(N2CCN(C3=CC(=O)CCC3)CC2)CCC1	n	n	n	n
O=C(CN1C(=O)c2ccccc2S1(=O)=O)NCc1ccccc1Cl	n	59.2	n	n
COc1ccccc1N1CCN(S(=O)(=O)c2c(C)ccc3nsnc23)CC1	n	73	n	n
C=CCn1c(CCNC(=O)c2cccs2)nnc1SCC(=O)c1ccc(Cl)cc1	n	77.5	78.9	n
COC1CCCCC1Nc1cc(C)ccc1C (stereo not given)	n	n	n	n
N#Cc1c(N)nc2c(c1-c1cccc(O)c1)CCCCCC2	n	n	54	n
S=c1[nH]nc(Cc2sc(-c3ccccc3)nc2-c2ccccc2)o1	n	n	63.7	n
O=C(COC(=O)c1cc(S(=O)(=O)N2CCOCC2)ccc1O)NCCc1ccccc1	n	n	83	n
CC(=O)Nc1ccc(S(=O)(=O)NC2(C(F)(F)F)NC(=O)N(c3ccc(Cl)cc3)C2=O)cc1 (stereo not given)	n	n	n	n
COc1ccc(CNC(=O)CSc2nc3nc(C)cc(C)n3n2)cc1	n	n	60.7	n
Cc1ccc(-c2nc3ncccc3o2)cc1NC(=O)c1cc2ccccc2o1	n	n	n	n
CC1CCCCN1Cc1nc2ccccc2c(=O)[nH]1 (stereo not given)	n	n	n	n
COc1ccccc1NC(=O)CSc1nnc(CC(=O)Nc2ccccc2)n1C	n	n	n	n
CCOC(=O)c1nnn(-c2nonc2-c2ccccc2)c1C	n	n	n	n
Fc1ccc(Oc2nccc(-c3ccc(Cl)cc3)n2)cc1	n	n	n	n
COC(=O)n1ccc(C(=O)Nc2ccccc2F)n1	n	n	n	n
O=C(Nc1ccccc1C(=O)NCc1ccccc1)c1ccco1	n	54	74	n
Cc1cc(C)cc(N2C(=O)C3C4C=CC(C4)C3C2=O)c1 (stereo not given)	n	62.7	n	n
COC(=O)C1=C(C)NC(=O)CC1c1ccc(C(=O)OC)cc1 (stereo not given)	n	n	n	n
SMILES	CYP2C19 act	CYP2C19 inhib	CYP2C9 inhib	CYP2C9 activ
COc1cccc(-c2nc(CS(=O)(=O)c3ccccc3)no2)c1	n	n	n	n
Cc1nc2c(Cl)cccc2[nH]1	n	n	n	n
Cc1ccc2c(c1)cc(C)c1nnc(SCC(=O)NCc3ccco3)n12	n	n	n	n
Cc1ccc(CCC(=O)Nc2ccc(S(N)(=O)=O)cc2)o1	n	n	n	n
O=C(Oc1ccc(OC(=O)c2ccco2)c(S(=O)(=O)c2ccc(Br)cc2)c1)c1ccco1	n	63.5	71.6	n
COc1ccc(-c2nc(NC(=O)CSc3nnc(C)s3)ns2)cc1	n	n	n	n
Cc1cccc(CSc2ncnc3c2cnn3Cc2ccccc2)c1	n	n	n	n
COc1cc2ccccc2cc1C(=O)OCC(=O)N1CCOCC1	n	n	n	n
COCCSc1ccccc1C(=O)N1CCOCC1	n	n	n	n
COc1cc(C)nc(Oc2ccc(OCCOc3ccc(C)cc3)nn2)n1	n	n	n	n
COc1cccc(NC(=O)Cn2nnc(-c3ccccc3N)n2)c1	n	52	n	n
COCCSc1ccccc1C(=O)NCc1ccco1	n	n	n	n
FC(F)(F)c1ccccc1C1C2=C(Nc3ncnn31)c1ccccc1CCC2 (stereo not given)	n	n	n	n
CCCNS(=O)(=O)c1ccc(CCC(=O)N2CCN(c3ccc(OC)cc3)CC2)cc1	n	80	87	n
CC1CCCC(C)N1CCNC(=O)Nc1ccc(Cl)cc1 (stereo not given)	n	n	n	n
Cc1ccccc1CSCC(=O)NC(=O)NCc1ccco1	n	n	n	n
CCC(Sc1nc(C)cc(=O)[nH]1)C(=O)Nc1nnc(C)s1 (stereo not given)	n	n	n	n
COc1nc(N2CCCCCC2)nc(N2CCCCCC2)n1	n	n	50.8	n
